Bioassay records as filed in PubChem BioAssay.
TRPML1 agonist = agonists of human TRPML1 channel; Q9GZU1; TRPML1-expressing cells, Ca2+ dye fluorescence, FDSS; activation, % (test concentration not listed); hit rate 0.12% among 410,000; in the data active means activation above about 50%; inconclusive means mostly about 30% to 49%; further: 0% is about no effect
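In this qHTS format, compounds were pin-transferred onto Ca8-dye-loaded TRPML1-DL cells induced with Tet overnight, and intracellular Ca2+ fluorescence was recorded kinetically for 110 s after a 10 s baseline. A subsequent 4uM final 54-4 (EC80) addition followed by a second 110 s read served as the antagonist phase.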
GLP-1R agonist = activates the human GLP-1 receptor; hit rate 0.007% among 380,000; Potency, µM (highest dose often 45.6 µM), for the others: top-dose activation, hits mostly activators; AID 624172; P43220; HEK293 GLP-1R CRE-luciferase, luminescence, 4-6 h; cells express a hypersensitive GLP-1R form; further: potency means the concentration at half of the fitted maximal effect; % of control where 0% means no effect
Target sequence (P43220 whole entry, looked up): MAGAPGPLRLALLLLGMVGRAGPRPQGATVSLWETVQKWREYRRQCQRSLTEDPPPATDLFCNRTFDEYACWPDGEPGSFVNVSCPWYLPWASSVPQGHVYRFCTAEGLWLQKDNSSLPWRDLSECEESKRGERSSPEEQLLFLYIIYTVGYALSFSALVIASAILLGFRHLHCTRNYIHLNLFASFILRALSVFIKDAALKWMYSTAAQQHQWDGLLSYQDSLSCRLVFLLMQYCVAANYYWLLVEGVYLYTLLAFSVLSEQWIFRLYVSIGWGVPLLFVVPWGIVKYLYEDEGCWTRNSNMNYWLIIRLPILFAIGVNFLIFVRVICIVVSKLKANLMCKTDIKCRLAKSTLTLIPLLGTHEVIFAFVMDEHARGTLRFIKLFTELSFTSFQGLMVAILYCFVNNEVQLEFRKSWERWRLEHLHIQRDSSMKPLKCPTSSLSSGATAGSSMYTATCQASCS
GLP-1R inv ag = GLP-1 receptor (human) inverse agonism | P43220 | HEK293 GLP-1R CRE-luciferase, luminescence, 24 h; GLP-1R form is constitutively active | Potency, µM (series often up to 38.3 µM), for inactives: at the top dose activity change, negative = inhibition, actives largely listed as inhibitors | hit rate 1.6% among 410,000 | AID 624417; further: potency means the concentration at half of the fitted maximal effect; on the % scale 0 is the no-effect control and ±100 the full control effect; nearly all actives have a fitted effect of over 55% in size
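Using stably transfected HEK293 (constitutively active GLP-1R, cAMP-luciferase reporter), compounds were incubated 24 hr and luciferase measured by luminescence.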
HEK293 tox = cytotoxic in the GLP-1 receptor inverse agonist counter-screen | hit rate 0.13% among 410,000 | Potency, µM (top dose mostly 38.3 µM), inactives show at the top dose activity change, negative = inhibition, hits mostly inhibitors | HEK293 cAMP-luciferase reporter cells, luminescence, 24 h;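 further: loss of luciferase light is scored as toxicity; potency means the concentration at half of the fitted maximal effect; on the % scale 0 is the no-effect control and ±100 the full control effect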
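Seeding density was 200 cells/uL; after overnight-length (12 h) culture, 23 nL compounds went on for 24 h at 37 °C. Readout used a luciferase detection reagent, luminescence taken after 12 min at room temperature.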
TRPML1 blocker = inhibitors of human TRPML1 channel | TRPML1-inducible cells, Ca2+ dye fluorescence, FDSS; active compounds read low; inhibition of EC80 agonist-evoked calcium signal | activity change, negative = inhibition, % (test concentration not listed) | hit rate 0.02% among 390,000 | AID 624415; in the data active means activity change below about -50%; inconclusive means between about -30% and that limit;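 further: stimulus is agonist 54-4 at its EC80 concentration; on the % scale 0 is the no-effect control and ±100 the full control effect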
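Tet-induced TRPML1-DL cells loaded with Ca8 no-wash calcium dye were read kinetically on FDSS. Compound addition was followed by EC80 agonist 54-4 (4 uM final); inhibition was read over 110 s.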
Active calls of the source: *. Compounds with a hit are over-represented: about 1.8% of the library has one in this group of screens. Unless noted, the call rests on the fitted dose curve; in most records, active means well fitted curve in the direction sought with a large enough effect; inconclusive means small, poorly fitted or top-dose-only effect, or another doubt; inactive means no such curve, though single readings can be large; an effect the other way counts as inactive or inconclusive.

`CC(C)(C)c1cc(NC(=O)COC(=O)c2ccccc2)n(-c2ccccc2)n1` gave TRPML1 agonist 0, GLP-1R agonist 4%, GLP-1R inv ag inconclusive, HEK293 tox 3% and TRPML1 blocker 18.
`COCC1=C(C(=O)OC(C)OC(=O)OC(C)C)N2C(=O)C(NC(=O)/C(=N/OC)c3csc(N)n3)[C@H]2SC1` (some centres not stated) gave GLP-1R agonist -2%.
CCn1nc(NS(=O)(=O)c2ccc(F)cc2)c2cc3cccc(C)c3nc21 was read as TRPML1 agonist -1, GLP-1R agonist -6%, GLP-1R inv ag 10µM*, HEK293 tox -4% and TRPML1 blocker 4.
For COc1ccccc1N1CCN(C(=O)c2cc(-c3ccc(F)cc3)[nH]c2C)CC1 the results were GLP-1R agonist 0%, GLP-1R inv ag 11µM* and HEK293 tox inconclusive.
Cc1ccc(-n2ncc3c(NCC(C)C)ncnc32)c(C)c1 was read as TRPML1 agonist 2, GLP-1R inv ag inconclusive, HEK293 tox 0% and TRPML1 blocker 4.
CCCCNS(=O)(=O)c1ccc(NC(=O)C(Sc2ccccc2)c2ccccc2)cc1 (configuration not stated) was read as TRPML1 agonist 0, GLP-1R agonist -5%, GLP-1R inv ag 4.5µM*, HEK293 tox -12% and TRPML1 blocker -9.
C[C@@H](CSc1ccc(Br)cc1)CN1CC[C@H](C(C)(C)C)CCC1=O was read as TRPML1 agonist 2, GLP-1R agonist -4%, GLP-1R inv ag inconclusive, HEK293 tox 0% and TRPML1 blocker 37.
COc1ccc(N2CCN(C(=O)c3oc4ccccc4c3NC(=O)Cc3cccc(OC)c3)CC2)cc1 was read as TRPML1 agonist -1, GLP-1R agonist 3%, GLP-1R inv ag 8.9µM*, HEK293 tox -13% and TRPML1 blocker -11.
Screening Cc1c(CN2CCC(C(=O)Nc3ccc(Oc4ccccc4)nc3)CC2)cnn1C returned TRPML1 agonist -1, GLP-1R agonist 5%, GLP-1R inv ag -5%, HEK293 tox 10% and TRPML1 blocker 12.
Screening CCN(CC)c1ccc2cc(-c3nc(-c4ccc(Cl)cc4Cl)cs3)c(=O)oc2c1 returned TRPML1 agonist 9, GLP-1R inv ag 6%, HEK293 tox 12% and TRPML1 blocker -4.
Screening O=C1C(Cc2ccccc2)Nc2ncnc(N3CCCCC3)c2N1Cc1ccc(Cl)cc1 (configuration not stated) returned TRPML1 agonist 2, GLP-1R agonist 4%, GLP-1R inv ag 13µM*, HEK293 tox 0% and TRPML1 blocker 0.
`CSc1cccc(NC(=O)C(c2ccccc2)N2Cc3ccccc3C2=O)c1` (configuration not stated) gave TRPML1 agonist 1, GLP-1R inv ag inconclusive, HEK293 tox 0% and TRPML1 blocker 4.
For Cc1c(C(=O)N2c3ccccc3CC2C)oc2ccccc12 (configuration not stated) the results were TRPML1 agonist 2, GLP-1R agonist -3%, GLP-1R inv ag 10µM*, HEK293 tox -16% and TRPML1 blocker 39.
Screening Cc1cc(NC(=S)NC(=O)C2CC2)ccc1Br returned TRPML1 agonist -1, GLP-1R agonist 0%, GLP-1R inv ag inconclusive, HEK293 tox inconclusive and TRPML1 blocker -8.
CC(O)CN(C)CC/C=C1/c2ccccc2CSc2ccccc21 (configuration not stated) was read as TRPML1 agonist 0, GLP-1R agonist -2%, GLP-1R inv ag inconclusive, HEK293 tox 0% and TRPML1 blocker -1.
`COc1ccc(CCN2C(=O)N(c3ccc(C)cc3)C(=O)C2CC(=O)Nc2ccc(F)cc2)cc1` (configuration not stated) gave TRPML1 agonist 3, GLP-1R agonist -2%, GLP-1R inv ag 7.9µM*, HEK293 tox -18% and TRPML1 blocker -4.
For CN(CC1COc2ccccc2O1)C(=S)NC1CCCCC1 (configuration not stated) the results were GLP-1R agonist -2%, GLP-1R inv ag 5µM* and HEK293 tox -5%.
For CC(=O)Nc1ccc(S(=O)(=O)NCCc2csc3nc(-c4ccc(Cl)cc4)nn23)cc1 the results were TRPML1 agonist 0, GLP-1R inv ag 13%, HEK293 tox -5% and TRPML1 blocker -29.
`O=C(O)/C=C/c1cnc2ccccc2n1` gave TRPML1 agonist 0, GLP-1R agonist -4%, GLP-1R inv ag 16%, HEK293 tox -5% and TRPML1 blocker -13.
CN(C)C(CNC(=O)c1ccc(Cl)c(S(=O)(=O)N2CCCCCC2)c1)c1ccccc1 (configuration not stated) was read as TRPML1 agonist 0, GLP-1R agonist 9%, GLP-1R inv ag 7.9µM*, HEK293 tox 0% and TRPML1 blocker -11.
`C/C(=N/NC(=O)c1ccc(C(C)(C)C)cc1)c1ccccn1` gave TRPML1 agonist 0, GLP-1R agonist inconclusive, GLP-1R inv ag 2.5µM*, HEK293 tox inconclusive and TRPML1 blocker -1.
For Cc1ccc(C)c(N2CCN(C(=O)C3CCCN(Cc4nc(-c5cccc(Cl)c5)oc4C)C3)CC2)c1 (configuration not stated) the results were TRPML1 agonist -1, GLP-1R inv ag 0%, HEK293 tox -4% and TRPML1 blocker -12.
Screening Cc1cc(N/N=C/c2cccc(F)c2)nc(NCc2ccccc2)n1 returned TRPML1 agonist 1, GLP-1R agonist -1%, GLP-1R inv ag inconclusive, HEK293 tox inconclusive and TRPML1 blocker -4.
For COc1cccc(C#Cc2c(C=O)n(C)c3ccccc23)c1 the results were TRPML1 agonist 1, GLP-1R agonist -6%, GLP-1R inv ag 10µM*, HEK293 tox 51% and TRPML1 blocker 15.
C=CCc1cccc(/C=N/NC(=O)CNc2ccccc2)c1O was read as TRPML1 agonist 2, GLP-1R agonist -11%, GLP-1R inv ag 3.5µM*, HEK293 tox inconclusive and TRPML1 blocker -17.
`COc1ccc(CCNC(=O)CCc2c(C)nc3c(c(C)nn3-c3ccc(C)c(C)c3)c2C)cc1OC` gave TRPML1 agonist -1, GLP-1R agonist 0%, GLP-1R inv ag -2%, HEK293 tox 3% and TRPML1 blocker 9.
COc1ccc(S(=O)(=O)N2CCc3cc4c(cc3C2C)OCCCO4)cc1 (configuration not stated) was read as TRPML1 agonist 1, GLP-1R agonist 0%, GLP-1R inv ag inconclusive, HEK293 tox -1% and TRPML1 blocker -51*.
`CCCCCCC[C@@H](C/C=C/CCC(=O)N(C)C/C(=C/Cl)C/C(=C\C(=O)N1C[C@H](O)CC1=O)OC)OC` gave TRPML1 agonist -1, GLP-1R agonist 4%, GLP-1R inv ag 11µM*, HEK293 tox -19% and TRPML1 blocker 50.
